Screens (PubChem BioAssay)
A selection: hits, their analogues and other compounds. The true share with any hit is near 2.4%.
HMGR II inh = blocks class II HMG-CoA reductase of Enterococcus faecalis; purified E. faecalis HMGR, NADPH absorbance 340 nm kinetic; AID 1066; inhibition, % at 10 µM; 190,000 compounds, 0.41% hits;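 active means inhibition above a set limit, the median over all tested compounds plus 3 SD, cut at about 9.5% in these data; inconclusive means no clear call, values can overlap the other calls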;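 further: enzyme runs in reverse so mevalonate oxidation gives rising NADPH absorbance; 0% = complete reaction with DMSO and 100% = background rate lacking mevalonate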
PABP polyA inh = blocks human PABP binding to poly(A) RNA; P11940; fluorescence polarization; calls only at 35 µM; 290,000 compounds, 1% hits;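 further: calls also rest on retests at 20 µM and on dose response follow-up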
eIF4H FP inh = inhibitors of RNA binding by human eIF4H | eIF4H fluorescence polarization binding assay | inhibition, % at 35 µM | 290,000 compounds, 0.94% hits;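 further: calls also rest on retests at 20 µM and on dose response follow-up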
PHOSPHO1 block = PHOSPHO1 (human) inhibition; inhibition, % at 13.3 µM; AID 1565; 290,000 compounds, 1.1% hits; Q8TCT1; recombinant PHOSPHO1, absorbance phosphatase assay; in the data active means inhibition above about 60%
Target sequence (Q8TCT1 whole entry, looked up): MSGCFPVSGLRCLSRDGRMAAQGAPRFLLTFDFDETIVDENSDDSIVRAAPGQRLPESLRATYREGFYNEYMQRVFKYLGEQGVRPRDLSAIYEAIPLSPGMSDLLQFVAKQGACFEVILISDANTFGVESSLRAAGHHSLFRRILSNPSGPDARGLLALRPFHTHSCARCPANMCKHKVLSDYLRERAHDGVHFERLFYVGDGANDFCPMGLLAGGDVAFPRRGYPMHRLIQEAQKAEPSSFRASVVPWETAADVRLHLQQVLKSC
PABP1 MLLE inh = blocks PAM2 peptide binding to the PABP1 MLLE domain; P11940; GST-MLLE / FITC-PAM2 fluorescence polarization; inhibition, % at 20 µM; 360,000 compounds, 0.36% hits; in the data active means inhibition above about 35%, passing the limit was not always enough;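 further: plate controls were DMSO wells with GST-MLLE for no effect and wells lacking GST-MLLE protein for full effect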
* hit, by the source's call; i = inactive; ? = inconclusive; . = no result given; + = active, no number. Unless noted, how the calls were made is not given here.

SMILES | HMGR II inh | PABP polyA inh | eIF4H FP inh | PHOSPHO1 block | PABP1 MLLE inh
O=C(NC(=S)Nc1ccc2c(c1)C(=O)c1ccccc1C2=O)c1ccc(F)cc1 | -2 | + | 70 | 6 | .
O=C1CC[C@@H]2C[C@@]3(C[C@@H]4CCN1[C@H]24)Nc1cc([N+](=O)[O-])ccc1NC3=NCc1ccccc1 | . | . | . | . | -29
COc1ccc(C(=S)N2CCN(c3ccccc3C)CC2)cc1 | . | i | -6 | 33 | 42*
COc1ccc(Cl)cc1NC(=S)Nc1ccccc1F | -2 | i | 4 | 30 | 41*
CCSc1sccc1C1C(C#N)=C(N)N(c2cccnc2)C2=C1C(=O)CCC2 (stereo not given) | 2 | i | 14 | 20 | 45*
COc1cc(OC)cc(C(=O)NN(CCC#N)C2=NS(=O)(=O)c3ccccc32)c1 | . | i | 4 | 35 | 4
CCN(CC)CCN1C(=O)c2cccc3cc(N)cc(c23)C1=O | . | + | 91* | 28 | 105
Cc1ccc(C)c(NC(=O)c2ccccc2C(=O)c2ccccc2)c1 | 1 | i | -4 | 28 | 6
C=CCn1c(O)c(CN2CCN(Cc3ccccc3)CC2)c(C)c(C#N)c1=O | -2 | i | 126* | 7 | 64
Cc1cccc(N2CCN(C(=O)c3ccc4nc(-c5ccco5)c(-c5ccco5)nc4c3)CC2C)c1 (stereo not given) | -3 | + | 93* | -16 | 12
COCCCNC(=O)c1cccn2c(=O)c3cc4ccccc4cc3nc12 | -4 | + | 20 | 95* | 36
COc1ccccc1C(=O)Nc1nnc(SCC(=O)NCC2CCCO2)s1 (stereo not given) | . | i | -8 | 13 | 9
CSc1nc(COC(=O)NC(C)C)c(COC(=O)NC(C)C)n1Cc1ccccc1 | . | . | . | . | 1
O=C(OCc1ccccn1)c1ccc(COc2ccc3ccccc3c2)o1 | . | i | -3 | 10 | 1
CC1CCC(NC(=O)CN(C)S(=O)(=O)c2cnc[nH]2)CC1 (stereo not given) | -4 | i | -9 | -22 | 7
C[n+]1ccccc1/C=C/c1ccc(C#N)cc1 | . | + | 41 | -138 | -93
O=[N+]([O-])c1ccc2cn(C3OC(CO)C(O)C3O)nc2c1 (stereo not given) | . | . | . | . | 0
CCOC(=O)c1c(S(=O)(=O)NCC(=O)Nc2ccccc2)c(C)n(C)c1C | . | . | . | 18 | 13
CC1=C(C(=O)N(C)C)CC(CC(=O)NCCc2ccccn2)C(=O)N1Cc1ccc(C(C)(C)C)cc1 (stereo not given) | . | . | . | . | 13
CCc1nnc(NC(=O)CSc2nnc(-c3ccccc3NC(=O)c3ccccc3)o2)s1 | 1 | i | 12 | 68* | -21
CCOc1ccccc1C1C(C#N)=C(N)SC(N)=C1C#N | 2 | ? | ? | 70* | 20
O=C(CNC(=O)/C=C/c1ccco1)N=Nc1c(O)[nH]c2ccccc12 | . | + | 88* | 13 | 9
Cc1ccc(NC(=O)Cn2ncc3c([nH]c4ccccc43)c2=O)cc1Cl | . | i | -1 | 63* | -17
Cc1cc(C)cc(Nc2ccc(C(=O)O)cc2N)c1 | -4 | + | 54* | -16 | 13
CCOC(=O)c1[nH]c(C)c(CC(C)C)c1C | -4 | i | -2 | 19 | 11
SMILES | HMGR II inh | PABP polyA inh | eIF4H FP inh | PHOSPHO1 block | PABP1 MLLE inh
COc1ccc(C2C(C(C)=O)=C(C)N=c3s/c(=C\c4ccco4)c(=O)n32)c(OC)c1 (stereo not given) | -1 | i | 42 | 94* | -95
N#Cc1c2n(c3c(=S)nc[nH]c13)CCCCC2 | 0 | i | -1 | 96* | 13
N#CC1=C(N)SC(N)=C(C#N)C1c1c(Cl)cccc1Cl | -11 | i | 19 | 82* | -48
CCOC(=O)c1c(C)[nH]c(C)c1S(=O)(=O)NCCc1ccco1 | . | i | 7 | 38 | -13
Cc1ccccc1OCC(=O)NCCNC(=O)c1ccccn1 | . | i | -6 | 39 | 6
CCCCn1c(N)c(N(CC(C)C)C(=O)CCCc2nc3ccccc3c(=O)[nH]2)c(=O)[nH]c1=O | . | . | . | . | -2
C=CCc1cccc2cc(C(=O)Nc3ccc(F)cc3)c(=O)oc12 | 1 | i | -3 | -32 | 11
C=CCc1cccc2cc(C(=O)Nc3ccc(S(=O)(=O)Nc4nnc(CC)s4)cc3)c(=O)oc12 | 2 | + | 67* | 85* | 16
CCC(C)(C)C1CCC(=NNC(=S)Nc2ccccc2)CC1 (stereo not given) | -2 | i | -8 | -1 | 25
c1coc(-c2nc(-c3ccco3)c(-c3ccco3)nc2-c2ccco2)c1 | -3 | + | 85* | 68* | 10
O=C(/C=C/c1ccc2ccccc2n1)c1cc(Cl)ccc1O | . | + | 67 | 8 | -62
N=c1c(C(=O)NCc2ccc(F)cc2)cc2c(=O)n3ccccc3nc2n1CC1CCCO1 (stereo not given) | -4 | i | -4 | 31 | -15
COc1cccc(C(=O)NCCS(=O)(=O)N2CCC(C)CC2)c1 | . | . | . | . | 2
COc1ccc(-c2cc(C(=O)N3CCN(S(=O)(=O)c4ccc(C)cc4)CC3)[nH]n2)cc1 | . | i | -13 | 28 | -3
CCc1ccc(OCCn2cccn2)cc1 | -2 | i | -5 | -26 | 2
CCOC(=O)C1=C(C)N=c2s/c(=C/c3ccc(OCC(=O)O)c(OC)c3)c(=O)n2C1c1ccc(Cl)cc1 (stereo not given) | . | . | . | . | -168
Cc1cc(C(=O)COC(=O)c2ccc3c(c2)NC(=O)CS3)c(C)n1CC1CCCO1 (stereo not given) | -1 | i | 21 | -7 | 19
CN(C)CCCN1C(=O)c2cccc3c([N+](=O)[O-])ccc(c23)C1=O | -1 | i | ? | 7 | 57*
O=C(CSc1ccccc1C(=O)O)NC1CCCCCCC1 | -13 | i | 1 | 2 | 3
CCCCn1c(N)c(C(=S)NC(=O)CC(C)C)c(=O)n(C)c1=O | -2 | i | 6 | -32 | 41*
O=C(Nc1cccc(C(F)(F)F)c1)c1cc2ncc(Br)cn2n1 | -4 | i | 2 | -4 | -1
CCOC(=O)C1CCN(C(=O)c2ccc(N3CCCC3=O)cc2)CC1 | . | . | . | . | -10
O=C(NCCc1ccc(F)cc1)c1ccncc1 | . | i | -5 | 19 | 4
CNC(=O)C(Sc1nc(C)nc2c1oc1ccccc12)C(C)=O (stereo not given) | 1 | i | 0 | 88* | -16
COc1ccc(CNC(=O)[C@@H](NC(=O)C2CCN(S(=O)(=O)c3ccc(C)cc3)CC2)C(C)C)cc1OC | . | i | -12 | 32 | -2
CCCc1cc(-n2ccnc2)n2c(nc3ccccc32)c1C#N | 0 | i | 125* | -7 | -48
CCOc1ccc2nc3c(cc2c1)CN(CCCO)C(=NCCOC)S3 | -1 | i | -3 | 91* | -30
CCCCNS(=O)(=O)c1ccc2nc(SCC(=O)N3CC(C)OC(C)C3)[nH]c2c1 (stereo not given) | 2 | i | -3 | 75* | -68
CC(=O)N1CCN(C2=Nc3cccc4cccc2c34)CC1 | 0 | i | 32 | -18 | 18
Cc1cc(C)n2nc(C)c(Br)c2n1 | -5 | i | 9 | 12 | 3
